The values below come from PubChem BioAssay AID504332 (National Center for Advancing Translational Sciences (NCATS), 2011).

Screen size: about 350,000 compounds; about 31,000 (8.9%) were called active. Not shown: some 15% with an inconclusive outcome. The sample holds actives, similar compounds and a random draw of the others, so the mix is not that of the screen. A number with no mark means an inactive call. The call rests on the fitted dose curve; in most records, active means well fitted inhibition curve with a large enough effect; inconclusive means small, poorly fitted or top-dose-only effect; inactive means no such curve, though single readings can be large or run the other way.
On the % scale 0 is the no-effect control and ±100 the full control effect; potency means the concentration at half of the fitted maximal effect.

Sequence of Histone-lysine N-methyltransferase EHMT2 (Homo sapiens) (Q96KQ7 913-1193 limits assumed): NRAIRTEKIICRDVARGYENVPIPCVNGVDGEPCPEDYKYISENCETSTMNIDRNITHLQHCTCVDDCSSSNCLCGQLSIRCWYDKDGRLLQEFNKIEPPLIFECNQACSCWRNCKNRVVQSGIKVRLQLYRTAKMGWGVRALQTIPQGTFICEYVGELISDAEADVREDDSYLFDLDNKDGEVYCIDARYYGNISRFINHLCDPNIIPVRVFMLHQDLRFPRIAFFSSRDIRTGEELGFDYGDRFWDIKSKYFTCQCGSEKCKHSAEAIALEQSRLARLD

This assay concerns the target Histone-lysine N-methyltransferase EHMT2 (Homo sapiens) (UniProt Q96KQ7). In words: qHTS Assay for Inhibitors of Histone Lysine Methyltransferase G9a. Further: nearly all actives have a fitted effect of over 75% in size. The following applies: G9a H3K9 monomethylation, AlphaScreen, 2 h; series mostly up to 59 µM; activity, negative = inhibition: at the top concentration. In short, it runs like this:
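Step 1: enzyme (final 20 nM) with compound, 15 min RT. Step 2: substrate peptide 500 nM and SAM 20 uM, 2 h RT. Step 3: anti-H3K9me1 antibody and AlphaScreen beads, 10 min, then plate read.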
A general note: Quantitative high-throughput screening tests each substance at several concentrations.
For `Cc1noc(C)c1C(=O)OCC(=O)/C=C1\N(C)c2ccccc2C1(C)C`, the “activity, negative = inhibition” value is -35.1%.

Take `O=C(CSc1nnc(-c2cccs2)n1-c1ccccc1)N1CCN(C(=O)c2ccco2)CC1`: the Potency was 7.08 µM (active).

Turning to `Fc1ccccc1/C=C1\CCCC2=C1Nc1ncnn1C2c1ccccc1F` (stereo not drawn), the Potency is 35.5 µM (active).

Turning to `Cc1nn(Cc2ccccc2)c(C)c1C(=O)N1CCN(CC(=O)Nc2ccccc2Cl)CC1`, the “activity, negative = inhibition” value is -4.66%.

On to `COc1ccc(S(=O)(=O)c2c(Nc3ccc(C)cc3)sc(C(=O)c3ccc(C)cc3)c2N)cc1`, for which the “activity, negative = inhibition” value is 9.77%.

`Cc1cccc(C)c1-n1ncc(C(=O)NCCCN2CCCCC2)c1C1CCN(C(=O)OC(C)(C)C)CC1`: the “activity, negative = inhibition” value was -25%.

`Cc1ccc(N=C2NC(=O)/C(=C/C=C/c3ccco3)S2)cc1C`: the Potency was 10 µM (active).

On to `O=C(Nc1cccc(C(F)(F)F)c1)c1cc(Br)cc(Br)c1O`, for which the “activity, negative = inhibition” value is -37% [at 12.7 µM].

For the molecule `CCN(CCCNC(=O)Cn1ncc2c([nH]c3ccccc32)c1=O)c1cccc(C)c1`, the “activity, negative = inhibition” value was -28%.

Turning to `S=C(NCCCc1cnc[nH]1)NCCCN(Cc1ccc(Cl)c(Cl)c1)c1ccc(Br)cn1`, the Potency is 25.1 µM (active).

For `CCOc1ccc(-c2nonc2NC(=O)c2oc3ccc(C)cc3c2C)cc1OCC`, the “activity, negative = inhibition” value is 10.3%.

`COc1ccc(CN2CCCC(C(=O)N3CCCCC3)C2)cc1` (stereo not drawn): the Potency is 11.2 µM (active).

In the case of `CCOc1cccc(CNC(=O)c2ccc(N3CCCC3)c(NC(=O)Nc3ccccc3CC)c2)c1`, the “activity, negative = inhibition” value is -4.88%.

Regarding `Cc1csc2nc(COC(=O)c3ccc(NC(=O)COc4ccccc4F)cc3)cc(=O)n12`, the “activity, negative = inhibition” value is 6.31% [at 12.7 µM].

Turning to `CCN(CC)CCn1c2c(c(SCC(=O)Nc3ccc(C(C)C)cc3)nc1=O)CCC2`, the activity, negative = inhibition is -34.3% [at 102 µM].

In the case of `CCOc1ccccc1C(=O)NCc1ccc2c(c1)CCN2C(=O)c1ccc(F)cc1`, the “activity, negative = inhibition” value is -0.689%.

Regarding `Cc1cccc(C(=O)N2CCc3c([nH]c4ccccc34)C2CC(C)C)n1` (stereo not drawn), the “activity, negative = inhibition” value was -45.6% [at 102 µM].

On to `CC(C)(C)OC(=O)N1CCC(c2c(C(=O)NCc3ccccn3)cnn2-c2ccc(F)cc2)CC1`, for which the “activity, negative = inhibition” value was 51.9%.

In the case of `Cc1ccc(CNC(=O)c2cccc3c2C(=O)c2ccc(N4CCC(C)CC4)cc2S3(=O)=O)cc1`, the activity, negative = inhibition is 6.64% [at 0.501 µM].

`Cc1noc(C)c1C(=O)NCC1COc2ccccc2O1` (stereo not drawn): the activity, negative = inhibition is -3.43% [at 2.33 µM].

As to `CC(=O)c1sc(N)nc1C`, the “activity, negative = inhibition” value was -2.73% [at 2.33 µM].

As to `CCOc1ccc(S(=O)(=O)c2cn(Cc3ccc(OC)cc3)c3ccc(F)cc3c2=O)cc1`, the “activity, negative = inhibition” value was -8%.

For `CCOC(=O)c1sc(NC(=O)CSc2nc3c(c(=O)n2-c2ccccc2)SCC3)c(C(=O)OCC)c1C`, the activity, negative = inhibition is 12.9% [at 102 µM].

In the case of `O=C(O)c1ccccc1C(=O)NC1=NN(c2ccccc2)CC1`, the Potency is 39.8 µM (active).

In the case of `COCc1ccc(C(=O)N2CCc3c([nH]c4ccccc34)C2c2ccccn2)s1` (stereo not drawn), the Potency was 31.6 µM (active).

On to `O=C(COc1ccc(/C=N/NS(=O)(=O)c2ccccc2)cc1)NCCc1ccccc1`, for which the “activity, negative = inhibition” value was -4.68% [at 2.33 µM].

As to `COc1ccccc1NC(=O)Cn1cnc2ccc(S(=O)(=O)N3CCC(C)CC3)cc2c1=O`, the “activity, negative = inhibition” value is -0.173%.

On to `CCc1ccc(S(=O)(=O)n2ccnc2)cc1`, for which the “activity, negative = inhibition” value is 1.45%.

Consider `Cc1cc(C)cc(OCC(=O)OCC(=O)NC2CCCC2)c1`, for which the “activity, negative = inhibition” value is -28.2% [at 2.33 µM].

Regarding `COc1ccc(Cl)cc1NC(=O)CN(C)Cc1ccc(OC)c(OC)c1`, the Potency is 4.47 µM (active).

`O=C(c1ccc(C(F)(F)F)cc1)C1CCCN(C(=O)c2csnn2)C1` (stereo not drawn): the activity, negative = inhibition was 5.79% [at 102 µM].

Regarding `CC(Sc1cccc[n+]1[O-])C(=O)Nc1cccc(S(=O)(=O)N2CCOCC2)c1` (stereo not drawn), the Potency is 8.91 µM (active).

For the molecule `COC(=O)c1cnn(-c2ccc(C(=O)Nc3ccc(OC(F)(F)F)cc3)cc2)c1N`, the “activity, negative = inhibition” value is 5.03%.

For the molecule `O=C(CNC(=O)c1ccccc1F)c1ccc(Br)cc1`, the activity, negative = inhibition was -6.35% [at 102 µM].

Turning to `Cn1c(CC(=O)Nc2ccc(F)cc2)nnc1SCC(=O)NC1CCCCC1`, the “activity, negative = inhibition” value was 2.6%.

For `Nc1ccc(C(=O)NCc2ccccc2)cc1`, the “activity, negative = inhibition” value is -1.36% [at 102 µM].

Take `NC(=NC(=O)c1ccccc1)N1CCOCC1`: the “activity, negative = inhibition” value was 3.07%.

Take `CC(C)(C)n1ncc2c(=O)n(Cc3c(Cl)cccc3Br)cnc21`: the activity, negative = inhibition is -12.6% [at 2.33 µM].

On to `CCOC(=O)c1c(NC(=O)/C=C/c2ccco2)sc(C)c1C`, for which the Potency was 44.7 µM (active).

`COc1cccc(N2CCN(S(=O)(=O)c3ccc4c(c3)CCCN4C(C)=O)CC2)c1`: the “activity, negative = inhibition” value is 3.68%.

Take `COC(=O)c1ccc(NC(=O)CCc2c(C)nn(-c3ccc(N4CCCC4)nn3)c2C)cc1`: the “activity, negative = inhibition” value was 0.28%.

For the molecule `O=C(Cc1ccccc1Cl)N1CCOCC1`, the “activity, negative = inhibition” value was 2.49% [at 102 µM].

In the case of `Cn1c(C(=O)N2CCC(C(=O)N3CCN(c4ccccc4)CC3)CC2)cc2sccc21`, the “activity, negative = inhibition” value was -33.7%.

Consider `COc1ccccc1NC(=O)c1ccc(N2CC3CC(C2)c2cccc(=O)n2C3)c(NC(=O)c2cccnc2)c1` (stereo not drawn), for which the Potency was 15.8 µM (active).

For `Cc1cc(C)c2oc(C(=O)Nc3c(C(=O)Nc4ccccc4)oc4ccccc34)cc(=O)c2c1`, the “activity, negative = inhibition” value is -28.2%.

Consider `COc1cccc(NC(=O)C(=O)NCC(c2ccc3c(c2)OCO3)N2CCN(C)CC2)c1` (stereo not drawn), for which the “activity, negative = inhibition” value was 6.98%.

Take `CCCn1c2ccccc2c2cnn(CC(=O)N(C)c3ccccc3CC)c(=O)c21`: the “activity, negative = inhibition” value is -27.2%.

Consider `O=C(CCc1nnc(Cc2ccc3c(c2)OCO3)o1)NCCc1ccccc1Cl`, for which the “activity, negative = inhibition” value is 27.8% [at 0.501 µM].

Take `CCOC(=O)c1ccc(-c2ccc(/C=C(\C#N)C(=O)Nc3ccc(C)cc3)o2)cc1`: the “activity, negative = inhibition” value was -4.08%.

As to `Cc1ccc2nc(COc3cccc(NC(=O)Nc4ccc(C)c(Cl)c4)c3)cc(=O)n2c1`, the “activity, negative = inhibition” value was 6.7%.

Turning to `CSCCC(NC(=O)c1ccccc1)C(=O)N1CCN(Cc2ccc(Cl)cc2)CC1` (stereo not drawn), the activity, negative = inhibition is 10.6% [at 0.501 µM].

As to `Cc1cc(C)nc(NC(=O)c2cccc([N+](=O)[O-])c2)c1`, the “activity, negative = inhibition” value was 0.861% [at 102 µM].

On to `COc1ccc(-c2nnc(SCC(=O)Nc3ccc(C(C)C)cc3)nc2-c2ccc(OC)c(OC)c2)cc1OC`, for which the “activity, negative = inhibition” value was -3.65%.

As for `COc1ccc(COC(=O)c2ccc(Cl)c(S(=O)(=O)N3CCOCC3)c2)cc1F`, the “activity, negative = inhibition” value is 18.9% [at 102 µM].

For the molecule `COc1ccc(Nc2ncnc3ccc(Br)cc23)c(OC)c1`, the activity, negative = inhibition is 29.9% [at 102 µM].

With `Cc1cccc(N2CCN(C(=O)c3cccc(S(=O)(=O)N4CCc5ccccc5C4)c3)CC2C)c1` (stereo not drawn), the activity, negative = inhibition is 1.73% [at 102 µM].

Consider `O=C(CN1CCN(S(=O)(=O)c2ccc(F)cc2)CC1)Nc1ccccc1F`, for which the “activity, negative = inhibition” value was -3.04% [at 102 µM].

As for `Cc1ccc2nc(N3CCN(c4cccc(Cl)c4)CC3)c3nnnn3c2c1`, the “activity, negative = inhibition” value is 27.6%.

Consider `O=C(O)c1ccc2c(c1)N(Cc1ccc(F)cc1)C(=O)c1ccccc1S2=O` (stereo not drawn), for which the “activity, negative = inhibition” value is -19.5%.

For `O=C(CSc1ncc(CO)n1Cc1ccc(Cl)cc1)NCc1ccc(F)cc1`, the “activity, negative = inhibition” value was 4.32%.

As for `CCN(CCCNC(=O)c1cc2c(=O)n(CC)c3ccccc3c2s1)Cc1ccccc1`, the “activity, negative = inhibition” value is 2.01%.

With `O=C(NCc1ccc(F)cc1)c1ccc(Cn2c(SCc3ccc(F)cc3)nc3cccnc32)cc1`, the “activity, negative = inhibition” value was -9.12%.

`Cc1oc2ccc(O)c(CN3CCC(C)CC3)c2c1C(=O)Nc1ccccc1`: the “activity, negative = inhibition” value was -28.5%.
